Holding throughout (conditions): 25 µM; exposure: 24-48 hpf
The subject of assay [1] is Danio rerio Tg(wt1b:EGFP) embryo, pronephros. In words: glomerular separation, fold change vs DMSO control; higher = glomeruli further apart (abnormal). In short, it runs like this: (§1)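 Each feature value is a fold change relative to the mean of same-day DMSO-treated embryos. Embryos of the Tg(wt1b:EGFP) zebrafish line, dechorionated, received 25 μM compound in 0.5% DMSO from 24 to 48 hpf at 28.5°C, in HEPES-buffered E3 with 0.003% PTU. Distances and angles were computed by a Fiji macro from 16 manually set reference points on maximum projections of dorsal pronephros images, and values beyond 2 SD of the feature mean were removed.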

The test system is the same in assay [2]. Kind of assay: glomerular width (mean of left and right), fold change vs DMSO control; higher = wider glomerulus. Put shortly: as §1
Assay [3] shares this test system. Kind of assay: fraction of imaged embryos annotated as normal kidney; higher = less nephrotoxic; extreme values may be limits of the assay. In short, it runs like this: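 The read-out is the proportion of embryos in each treatment manually annotated as normal-kidney. Exposure ran from 24 to 48 hpf at 28.5°C in 12-well plates, using dechorionated Tg(wt1b:EGFP) zebrafish embryos in 5 mM HEPES-buffered E3 with 0.003% PTU, 0.5% DMSO and 25 μM compound. For imaging, larvae were anaesthetised with tricaine, positioned dorsally in agarose-filled 96-well plates and captured by widefield fluorescence (470 nm, 10 z-slices), with scoring done on maximum projections.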

Assay [4] has the same test system. Kind of assay: pronephric angle neck segment to proximal convoluted tubule (mean of left and right), fold change vs DMSO control; higher = larger pronephric angle. In short, it runs like this:
as §1

28 compounds from the supplement of paper PMC7366291 can be followed below.

Where a name gives a salt, the structure may show the parent alone. ± gives the standard deviation or the standard deviation of the averaged measurements.

`CC(=O)N(CC(O)CO)c1c(I)c(C(=O)NCC(O)CO)c(I)c(C(=O)NCC(O)CO)c1I` (configuration not stated) [Iohexol] showed a glomerular separation in assay [1] of 1.06 ± 0.38. This compound also gave a glomerular width in assay [2] of 0.963 ± 0.072. The “fraction of imaged embryos annotated as normal kidney” value (“fraction of imaged embryos annotated” below) in assay [3] is 0.75. Moreover, the “pronephric angle neck segment” value in assay [4] is 0.962 ± 0.069.

In assay [1], `CCOc1cc(CC(=O)N[C@@H](CC(C)C)c2ccccc2N2CCCCC2)ccc1C(=O)O` [Repaglinide] yielded a glomerular separation of 1.44 ± 0.91. For the same compound, the glomerular width in assay [2] is 0.943 ± 0.028. In assay [3], the “fraction of imaged embryos annotated” value was determined as 0.75. Besides, the “pronephric angle neck segment” value in assay [4] worked out at 1.06 ± 0.036.

In the case of `CCC[C@@H]1C[C@@H](C(=O)N[C@@H]([C@H]2O[C@H](SC)[C@H](O)[C@@H](O)[C@H]2O)[C@@H](C)O)N(C)C1` [Lincomycin hydrochloride], the glomerular separation in assay [1] stood at 0.865 ± 0.33. Besides, the glomerular width in assay [2] amounted to 0.984 ± 0.037. Further, the “fraction of imaged embryos annotated” value in assay [3] was 0.917. Also, the “pronephric angle neck segment” value in assay [4] was 0.9548 ± 0.0043.

The compound `Nc1nc2c(ncn2COC(CO)CO)c(=O)[nH]1` [Ganciclovir] returned a glomerular separation in assay [1] of 0.62 ± 0.26. The compound also had a glomerular width in assay [2] of 1.009 ± 0.0021. The “fraction of imaged embryos annotated” value in assay [3] stood at 0.917. Further, the “pronephric angle neck segment” value in assay [4] is 0.998 ± 0.018.

As to `NC(=O)c1cccnc1` [Nicotinamide], in assay [1], the glomerular separation came out at 1 ± 0.22. The compound further had a glomerular width in assay [2] of 1.022 ± 0.0032. Also, the “fraction of imaged embryos annotated” value in assay [3] was 0.909. Besides, the “pronephric angle neck segment” value in assay [4] was 0.985 ± 0.059.

As for `Cn1c(NCCN(CCO)CCCc2ccc([N+](=O)[O-])cc2)cc(=O)n(C)c1=O` [Nifekalant], in assay [1], the glomerular separation stood at 0.925 ± 0.31. Further, the glomerular width in assay [2] worked out at 0.965 ± 0.033. For the same compound, in assay [3], the “fraction of imaged embryos annotated” value worked out at 0.833. Moreover, the “pronephric angle neck segment” value in assay [4] was 0.9169 ± 0.0049.

`CCCCOc1cc(C(=O)NCCN(CC)CC)c2ccccc2n1` [Dibucaine] came in with a glomerular separation in assay [1] of 1.35 ± 0.37. Also, in assay [2], the glomerular width is 0.996 ± 0.044. Further, the “fraction of imaged embryos annotated” value in assay [3] turned out to be 0.917. The “pronephric angle neck segment” value in assay [4] is 1.007 ± 0.0089.

Consider `Cc1onc(-c2ccccc2Cl)c1C(=O)N[C@@H]1C(=O)N2[C@@H]1SC(C)(C)[C@@H]2C(=O)O` [Cloxacillin sodium salt], for which the glomerular separation in assay [1] worked out at 1.06 ± 0.42. This compound also came in with a glomerular width in assay [2] of 1.172 ± 0.0081. In addition, the “fraction of imaged embryos annotated” value in assay [3] is 0.833. In assay [4], the “pronephric angle neck segment” value was found to be 1 ± 0.035.

The compound `O=C(c1ccc(OCCN2CCCCC2)cc1)c1c(-c2ccc(O)cc2)sc2cc(O)ccc12` [Raloxifene hydrochloride] returned a glomerular separation in assay [1] of 0.793 ± 0.18. Further, the glomerular width in assay [2] turned out to be 0.98 ± 0.059. Moreover, the “fraction of imaged embryos annotated” value in assay [3] was 0.917. The “pronephric angle neck segment” value in assay [4] turned out to be 1.01 ± 0.025.

As to `CC(=O)CC(c1ccccc1)c1c(O)c2ccccc2oc1=O` (configuration not stated) [Warfarin], in assay [1], the glomerular separation came to 1.14 ± 0.45. For the same compound, the glomerular width in assay [2] came to 0.797 ± 0.048. For the same compound, the “fraction of imaged embryos annotated” value in assay [3] stood at 0.333. In assay [4], the “pronephric angle neck segment” value amounted to 1.25 ± 0.027.

As for `CN(C)CC/C=C1/c2ccccc2COc2ccc(CC(=O)O)cc21` [Olopatadine hydrochloride], in assay [1], the glomerular separation came to 0.914 ± 0.34. The compound also returned a glomerular width in assay [2] of 0.97 ± 0.013. For the same compound, the “fraction of imaged embryos annotated” value in assay [3] was found to be 0.833. The “pronephric angle neck segment” value in assay [4] turned out to be 1.03 ± 0.025.

For the compound `COc1cccc2c1C(=O)c1c(O)c3c(c(O)c1C2=O)C[C@@](O)(C(=O)CO)C[C@@H]3O[C@H]1C[C@H](N)[C@H](O)[C@H](C)O1` [Doxorubicin hydrochloride], the glomerular separation in assay [1] worked out at 1.19 ± 0.75. Also, the glomerular width in assay [2] stood at 0.959 ± 0.11. For the same compound, the “fraction of imaged embryos annotated” value in assay [3] is 0.75. In addition, the “pronephric angle neck segment” value in assay [4] came to 0.9779 ± 0.0016.

For the compound `COc1ccc(C(=O)c2ccccc2O)c(O)c1` [Dioxybenzone], the glomerular separation in assay [1] is 2.57 ± 1.9. This compound had a glomerular width in assay [2] of 0.84 ± 0.044. Also, in assay [3], the “fraction of imaged embryos annotated” value amounted to 0.417. For the same compound, in assay [4], the “pronephric angle neck segment” value was 1.09 ± 0.018.

In assay [1], `NS(=O)(=O)c1cc(C2(O)NC(=O)c3ccccc32)ccc1Cl` (configuration not stated) [Chlorthalidone] registered a glomerular separation of 1.04 ± 0.23. In assay [2], the glomerular width is 1.04 ± 0.079. Moreover, the “fraction of imaged embryos annotated” value in assay [3] is 0.75. The “pronephric angle neck segment” value in assay [4] came out at 1.02 ± 0.073.

In assay [1], `CC(NCCc1ccc(O)cc1)C(O)c1ccc(O)cc1` (configuration not stated) [Ritodrine hydrochloride] registered a glomerular separation of 1.03 ± 0.28. Also, the glomerular width in assay [2] was 0.952 ± 0.012. The “fraction of imaged embryos annotated” value in assay [3] was found to be 0.833. In assay [4], the “pronephric angle neck segment” value turned out to be 1.038 ± 0.0019.

For the compound `NCCc1cc[nH]n1` [Betazole hydrochloride], in assay [1], the glomerular separation worked out at 1.28 ± 0.54. This compound also showed a glomerular width in assay [2] of 0.9705 ± 0.0028. The “fraction of imaged embryos annotated” value in assay [3] was 0.917. Besides, in assay [4], the “pronephric angle neck segment” value was 1.05 ± 0.012.

Turning to `C[C@@H]1C[C@H]2[C@@H]3C[C@H](F)C4=CC(=O)C=C[C@]4(C)[C@@]3(F)[C@@H](O)C[C@]2(C)[C@@]1(O)C(=O)COC(=O)C(C)(C)C` [Flumethasone pivalate], in assay [1], the glomerular separation came to 1.2 ± 0.37. In addition, in assay [2], the glomerular width is 1.04 ± 0.015. Moreover, in assay [3], the “fraction of imaged embryos annotated” value is 0.25. For the same compound, the “pronephric angle neck segment” value in assay [4] came out at 0.989 ± 0.0085.

Compound `O=C1NCCN1c1ncc([N+](=O)[O-])s1` [Niridazole] registered a glomerular separation in assay [1] of 1.24 ± 0.57. In addition, the glomerular width in assay [2] is 0.867 ± 0.021. Further, in assay [3], the “fraction of imaged embryos annotated” value came out at 0.833. In addition, the “pronephric angle neck segment” value in assay [4] came out at 1.14 ± 0.077.

`c1ccc2c(c1)CCCC2C1=NCCN1` (configuration not stated) [Tetrahydrozoline hydrochloride] yielded a glomerular separation in assay [1] of 0.793 ± 0.31. In assay [2], this compound showed a glomerular width of 1.06 ± 0.027. Also, the “fraction of imaged embryos annotated” value in assay [3] was 1. The “pronephric angle neck segment” value in assay [4] came out at 0.98 ± 0.042.

In assay [1], `CC(C)Cn1cnc2c(N)nc3ccccc3c21` [Imiquimod] showed a glomerular separation of 0.76 ± 0.31. In assay [2], this compound showed a glomerular width of 0.944 ± 0.089. Moreover, the “fraction of imaged embryos annotated” value in assay [3] was found to be 1. Further, the “pronephric angle neck segment” value in assay [4] stood at 0.978 ± 0.037.

Take `CCC(C)(CN(C)C)OC(=O)c1ccccc1` (configuration not stated) [Amyleine hydrochloride]: the glomerular separation in assay [1] was 1.1 ± 0.77. For the same compound, in assay [2], the glomerular width amounted to 1.04 ± 0.028. Moreover, the “fraction of imaged embryos annotated” value in assay [3] is 0.833. Also, the “pronephric angle neck segment” value in assay [4] was 0.9967 ± 0.0077.

Turning to `NCCCC(O)(P(=O)(O)O)P(=O)(O)O` [Alendronate sodium], in assay [1], the glomerular separation stood at 0.796 ± 0.25. The glomerular width in assay [2] was found to be 0.984 ± 0.03. For the same compound, in assay [3], the “fraction of imaged embryos annotated” value is 0.833. In addition, in assay [4], the “pronephric angle neck segment” value worked out at 1 ± 0.041.

Consider `Cc1ccc(S(=O)(=O)NC(=O)NN2CCCCCC2)cc1` [Tolazamide], for which the glomerular separation in assay [1] worked out at 0.828 ± 0.19. For the same compound, the glomerular width in assay [2] came to 0.948 ± 0.015. Moreover, the “fraction of imaged embryos annotated” value in assay [3] was 0.917. Moreover, the “pronephric angle neck segment” value in assay [4] worked out at 0.972 ± 0.023.

`CC(CN(C)C)CN1c2ccccc2Sc2ccccc21` (configuration not stated) [Trimeprazine tartrate] yielded a glomerular separation in assay [1] of 0.739 ± 0.27. This compound showed a glomerular width in assay [2] of 0.9878 ± 0.0068. Moreover, the “fraction of imaged embryos annotated” value in assay [3] was 0.833. For the same compound, in assay [4], the “pronephric angle neck segment” value was 1.01 ± 0.0053.

Consider `CCC(C)(C)c1ccc(CC(C)CN2C[C@@H](C)O[C@@H](C)C2)cc1` (some centres not stated) [Amorolfine hydrochloride], for which the glomerular separation in assay [1] stood at 0.874 ± 0.48. For the same compound, the glomerular width in assay [2] was found to be 0.987 ± 0.017. Besides, the “fraction of imaged embryos annotated” value in assay [3] is 0.917. Moreover, the “pronephric angle neck segment” value in assay [4] stood at 0.983 ± 0.05.

In the case of `CN1CCN(C(c2ccccc2)c2ccc(Cl)cc2)CC1` (configuration not stated) [Chlorcyclizine hydrochloride], in assay [1], the glomerular separation is 1.13 ± 0.62. Moreover, the glomerular width in assay [2] is 0.995 ± 0.017. In assay [3], the “fraction of imaged embryos annotated” value came to 0.917. Further, in assay [4], the “pronephric angle neck segment” value was determined as 0.966 ± 0.022.

For the compound `O=C(COc1ccc(Cl)cc1)N1CCN(Cc2ccc3c(c2)OCO3)CC1` [Fipexide hydrochloride], in assay [1], the glomerular separation amounted to 1.26 ± 0.55. In assay [2], this compound registered a glomerular width of 0.86 ± 0.031. Besides, in assay [3], the “fraction of imaged embryos annotated” value turned out to be 0.75. Besides, in assay [4], the “pronephric angle neck segment” value was found to be 1.24 ± 0.11.

For the compound `Cc1onc(-c2ccccc2)c1C(=O)N[C@@H]1C(=O)N2[C@@H]1SC(C)(C)[C@@H]2C(=O)O` [Oxacillin sodium], the glomerular separation in assay [1] came out at 0.779 ± 0.29. In assay [2], this compound returned a glomerular width of 1 ± 0.087. In addition, the “fraction of imaged embryos annotated” value in assay [3] is 0.833. Besides, the “pronephric angle neck segment” value in assay [4] was 0.9685 ± 0.0044.
